Data taken from PubChem BioAssay (NCATS).
Records with an inconclusive call do not appear. Activity calls are given as the source filed them. Unless noted, the call rests on the fitted dose curve.

Tests used:
[1] = target: Estrogen receptor (Homo sapiens) (UniProt P03372); test: qHTS assay for small molecule agonists of estrogen receptor alpha signaling (AID 588514); further: nearly all actives have a fitted effect of over 70% in size; further: potency means the concentration at half of the fitted maximal effect;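 on activation: 0% = vehicle only and 100% = reference agonist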
Sequence of Estrogen receptor (Homo sapiens) (P03372 whole entry, looked up): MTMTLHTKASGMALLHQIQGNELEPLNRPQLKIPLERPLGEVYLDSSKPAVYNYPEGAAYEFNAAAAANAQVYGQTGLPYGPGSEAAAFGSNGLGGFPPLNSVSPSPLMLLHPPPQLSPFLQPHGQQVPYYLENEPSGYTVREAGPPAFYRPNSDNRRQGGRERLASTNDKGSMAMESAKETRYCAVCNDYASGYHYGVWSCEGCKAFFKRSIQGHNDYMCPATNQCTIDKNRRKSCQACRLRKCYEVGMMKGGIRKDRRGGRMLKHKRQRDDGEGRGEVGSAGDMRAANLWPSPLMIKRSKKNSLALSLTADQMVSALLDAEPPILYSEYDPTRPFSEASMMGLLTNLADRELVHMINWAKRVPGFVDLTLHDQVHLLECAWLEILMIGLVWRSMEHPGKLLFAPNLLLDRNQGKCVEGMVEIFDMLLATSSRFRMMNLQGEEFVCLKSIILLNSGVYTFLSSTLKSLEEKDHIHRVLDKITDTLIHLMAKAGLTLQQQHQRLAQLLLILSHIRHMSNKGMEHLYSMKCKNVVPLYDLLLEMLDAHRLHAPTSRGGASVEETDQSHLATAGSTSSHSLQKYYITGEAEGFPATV
How it was run: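 Reporter-gene assay. […] controls beta-lactamase in HEK 293 GripTite cells; after 18 hrs with compound, CCF4 substrate is added for 2 hrs and fluorescence is read.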

[2] = target: Peroxisome proliferator-activated receptor gamma (Homo sapiens) (UniProt P37231); test: qHTS assay for small molecule agonists of peroxisome proliferator-activated receptor gamma signaling (AID 588536; active means well fitted curve in the direction sought with a large enough effect in the signal ratio, with a control signal flat, not every such curve was filed as active; the % refers to the signal ratio;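 further: 0% = DMSO basal wells and 100% = rosiglitazone at 2 µM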)
Sequence of Peroxisome proliferator-activated receptor gamma (Homo sapiens) (P37231 whole entry, looked up): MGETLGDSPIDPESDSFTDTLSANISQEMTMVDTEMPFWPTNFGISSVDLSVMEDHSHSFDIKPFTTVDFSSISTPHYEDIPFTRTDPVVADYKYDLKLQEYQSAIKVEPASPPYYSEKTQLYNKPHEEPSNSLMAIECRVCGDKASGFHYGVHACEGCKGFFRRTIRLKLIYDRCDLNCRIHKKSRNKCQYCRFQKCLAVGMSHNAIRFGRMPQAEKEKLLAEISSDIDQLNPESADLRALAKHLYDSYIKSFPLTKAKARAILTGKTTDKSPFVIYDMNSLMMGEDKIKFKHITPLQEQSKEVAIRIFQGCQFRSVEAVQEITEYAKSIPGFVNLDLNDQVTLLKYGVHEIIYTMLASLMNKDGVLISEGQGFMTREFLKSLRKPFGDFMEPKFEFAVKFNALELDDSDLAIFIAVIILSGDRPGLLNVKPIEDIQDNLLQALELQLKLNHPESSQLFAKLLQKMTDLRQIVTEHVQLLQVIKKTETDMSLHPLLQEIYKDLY
How it was run: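 HEK293 UAS-bla reporter line, 1% charcoal/dextran FBS; titration, 16 h, 37 C; CCF4 loading 2 h RT; fluorescence 460/530 nm. Normalized to rosiglitazone 2 uM = 100%, DMSO = 0%.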

[3] = target: Vitamin D3 receptor (Homo sapiens) (UniProt P11473); test: qHTS assay for small molecule antagonists of vitamin D receptor signaling (AID 588541);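 further: receptor activated by calcitriol during compound treatment; series mostly up to about 77 µM; on the % scale 0 is the no-effect control and ±100 the full control effect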
Sequence of Vitamin D3 receptor (Homo sapiens) (P11473 whole entry, looked up): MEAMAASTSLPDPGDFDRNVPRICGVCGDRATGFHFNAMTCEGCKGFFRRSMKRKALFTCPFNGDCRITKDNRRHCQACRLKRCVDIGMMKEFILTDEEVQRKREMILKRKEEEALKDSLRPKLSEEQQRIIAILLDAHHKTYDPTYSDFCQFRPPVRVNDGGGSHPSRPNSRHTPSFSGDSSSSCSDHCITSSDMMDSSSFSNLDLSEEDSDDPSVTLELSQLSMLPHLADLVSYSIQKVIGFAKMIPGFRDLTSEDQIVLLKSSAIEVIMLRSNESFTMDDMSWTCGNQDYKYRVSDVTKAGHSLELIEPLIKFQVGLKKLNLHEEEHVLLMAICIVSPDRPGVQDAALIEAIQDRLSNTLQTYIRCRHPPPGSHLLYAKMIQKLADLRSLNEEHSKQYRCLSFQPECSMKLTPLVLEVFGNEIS
How it was run: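 Antagonist-mode beta-lactamase reporter assay: HEK293T VDR-UAS-bla cells were exposed to titrated compound alongside 1-alpha,25-dihydroxyvitamin D3 at 3 nM final for 16 h. Values were normalized to the 50 nM agonist control and DMSO basal, with IC50 and efficacy from Hill equation fits.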

[4] = target: Vitamin D3 receptor (Homo sapiens) (UniProt P11473); test: qHTS assay for small molecule agonists of vitamin D receptor signaling (AID 588543);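 further: 0% = DMSO basal and 100% = reference agonist control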
How it was run: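 Measured: β-lactamase reporter activity (CCF4, 405 nm excitation, 460/530 nm emission) in HEK293T VDR-UAS-bla cells after 16 h compound exposure at 37 °C. Normalization against 50 nM 1α,25-dihydroxyvitamin D3 and DMSO; Hill-fit EC50.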

[5] = qHTS assay for small molecule agonists of retinoid X receptor alpha signaling (AID 588544); details: HEK293T RXRa-UAS-bla, beta-lactamase reporter, 18 h; 530 nm emission;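 on activation: 0% = DMSO basal wells and 100% = reference agonist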
[6] = target: Retinoic acid receptor RXR-alpha (Homo sapiens) (UniProt P19793); test: as above
Sequence of Retinoic acid receptor RXR-alpha (Homo sapiens) (P19793 whole entry, looked up): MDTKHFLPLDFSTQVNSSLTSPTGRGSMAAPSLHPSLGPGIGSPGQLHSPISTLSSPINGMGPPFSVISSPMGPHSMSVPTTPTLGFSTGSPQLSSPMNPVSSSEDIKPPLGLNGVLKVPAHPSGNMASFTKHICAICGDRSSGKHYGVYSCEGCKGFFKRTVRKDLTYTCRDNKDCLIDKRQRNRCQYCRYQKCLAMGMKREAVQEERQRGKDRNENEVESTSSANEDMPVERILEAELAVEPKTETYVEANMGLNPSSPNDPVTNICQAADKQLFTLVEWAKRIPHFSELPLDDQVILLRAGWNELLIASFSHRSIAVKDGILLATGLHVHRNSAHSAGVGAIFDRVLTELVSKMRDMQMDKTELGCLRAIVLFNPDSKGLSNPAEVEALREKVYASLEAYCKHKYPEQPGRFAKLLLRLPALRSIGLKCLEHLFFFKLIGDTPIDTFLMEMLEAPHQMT

[7] = target: Thyroid hormone receptor beta (Homo sapiens) (UniProt P10828); test: qHTS assay for small molecule agonists of thyroid hormone receptor beta signaling (AID 588545)
Sequence of Thyroid hormone receptor beta (Homo sapiens) (P10828 whole entry, looked up): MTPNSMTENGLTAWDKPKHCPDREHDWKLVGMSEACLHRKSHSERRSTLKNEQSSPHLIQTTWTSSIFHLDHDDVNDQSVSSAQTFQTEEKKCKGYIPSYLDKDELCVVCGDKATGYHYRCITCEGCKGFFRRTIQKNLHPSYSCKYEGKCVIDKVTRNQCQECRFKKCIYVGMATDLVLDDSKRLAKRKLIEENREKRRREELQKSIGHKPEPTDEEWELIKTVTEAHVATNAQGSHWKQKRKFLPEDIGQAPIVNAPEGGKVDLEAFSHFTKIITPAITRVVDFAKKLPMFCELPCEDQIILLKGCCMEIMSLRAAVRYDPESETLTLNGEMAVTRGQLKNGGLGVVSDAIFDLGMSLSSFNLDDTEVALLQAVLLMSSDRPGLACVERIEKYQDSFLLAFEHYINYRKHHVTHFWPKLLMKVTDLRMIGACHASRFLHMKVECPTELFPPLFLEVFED
How it was run: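 Agonist activity was read as beta-lactamase CCF4 fluorescence (405 ex, 460/530 em), scaled between DMSO (0%) and 10 nM T3 (100%), then Hill-fitted for EC50 and efficacy. HEK 293 TR-UAS-bla cells in 2% charcoal/dextran FBS medium were exposed 18 h at 37 C.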

[8] = qHTS assay for small molecule antagonists of retinoid X receptor alpha signaling (AID 588546; active means well fitted inhibition curve with a large enough effect in the signal ratio, with a control signal flat, not every such curve was filed as active; the % refers to the signal ratio;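 further: cells stimulated with 9-cis-retinoic acid as agonist; on the % scale 0 is the no-effect control and ±100 the full control effect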); details: HEK293T RXRa-UAS-bla, beta-lactamase ratio, antagonist mode; measured here: W530 green channel, cytotoxicity proxy
How it was run: (§1)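 Beta-lactamase reporter inhibition, read as CCF4 fluorescence ratio (ex 405, em 460/530 nm) after 2 h at RT. HEK293T UAS-bla cells, 2500/well, were stimulated with 9-cis-RA at 500 or 100 nM final alongside test compound for 18 h at 37 C.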

[9] = target: Retinoic acid receptor RXR-alpha (Homo sapiens) (UniProt P19793); test: as above; details: HEK293T RXRa-UAS-bla, beta-lactamase ratio, antagonist mode
How it was run: as §1

[10] = qHTS assay for small molecule activators of the nuclear factor-kappa B (NF-kB) signaling pathway (AID 651749; active means well fitted activation curve with a large enough effect in the signal ratio; the % refers to the signal ratio; further: series mostly up to about 77 µM; % of control where 0% means no effect); details: NF-kB-bla ME-180 cells, beta-lactamase FRET ratio, 16 h; activation: stronger effect = higher value
How it was run: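 Stably transfected ME-180 line; NF-kB response element upstream of beta-lactamase. Treatment: compound or DMSO, 16 hr. Detection: fluorescent FRET substrate.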

[11] = qHTS assay for environmental chemicals that activate the Aryl hydrocarbon Receptor (AhR) signaling pathway (AID 651777; active means well fitted curve in the direction sought with a large enough effect; an effect the other way counts as inactive or inconclusive; further: % of control where 0% means no effect; nearly all actives have a fitted effect of over 15% in size); details: 1A2-DRE human hepatoma cells, luciferase, 24 h; activation: stronger effect = higher value
How it was run: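 Reporter gene assay: hepatoma cells with DRE/CYP1A2-luciferase, 24 hr compound incubation at 37 C, 5% CO2, luminescence after One-Glo (30 min, RT).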

[12] = target: Peroxisome proliferator-activated receptor alpha (Homo sapiens) (UniProt Q07869); test: qHTS assay for small molecule agonists of the peroxisome proliferator-activated receptor alpha (PPARalpha) signaling pathway (AID 651778; active means well fitted curve in the direction sought with a large enough effect; an effect the other way counts as inactive or inconclusive; further: % of control where 0% means no effect); details: PathHunter PPARalpha complementation, chemiluminescence, 6 h; max response: stronger effect = higher value
Sequence of Peroxisome proliferator-activated receptor alpha (Homo sapiens) (Q07869 whole entry, looked up): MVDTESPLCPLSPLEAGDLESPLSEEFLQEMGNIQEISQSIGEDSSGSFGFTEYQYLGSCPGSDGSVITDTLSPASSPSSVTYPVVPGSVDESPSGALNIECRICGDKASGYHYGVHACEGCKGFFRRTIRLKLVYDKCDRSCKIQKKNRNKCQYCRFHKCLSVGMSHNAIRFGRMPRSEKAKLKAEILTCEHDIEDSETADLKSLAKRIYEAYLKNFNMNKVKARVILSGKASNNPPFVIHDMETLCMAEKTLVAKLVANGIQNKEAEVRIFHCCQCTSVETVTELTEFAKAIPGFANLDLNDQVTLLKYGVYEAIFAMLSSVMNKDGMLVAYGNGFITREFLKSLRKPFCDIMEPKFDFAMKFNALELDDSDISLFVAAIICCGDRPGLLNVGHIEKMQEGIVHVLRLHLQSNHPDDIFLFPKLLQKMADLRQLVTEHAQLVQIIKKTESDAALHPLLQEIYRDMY
How it was run: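 Chemiluminescence from complemented enzyme reported PPARalpha activation in cells after 6 hr of compound treatment at 37 C. The detection reagent was incubated for 60 min at room temperature, and compounds were scored as agonists.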

[13] = qHTS assay for small molecule agonists of the antioxidant response element (ARE) signaling pathway measured by Nrf2-dependant transcriptional activity (AID 720636; active means well fitted curve in the direction sought with a large enough effect in the repeat runs; an effect the other way counts as inactive or inconclusive;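 further: HepG2 cells with an ARE-driven luciferase reporter; % of control where 0% means no effect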)
How it was run: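 Nrf2-dependent transcription is measured in ARE-luc HepG2 cells: compound is applied for 16 hr at 37 C after a 6 hr attachment period, and luciferase activity is quantified by luminescence using ONE-Glo.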

[14] = qHTS assay for small molecule agonists of the antioxidant response element (ARE) signaling pathway measured by Nrf2-dependant transcriptional activity - cell viability counter screen (AID 720653; active means well fitted curve in the direction sought with a large enough effect in the repeat runs; an effect the other way counts as inactive or inconclusive; further: on the % scale 0 is the no-effect control and ±100 the full control effect); details: ARE-bla HepG2 viability, CellTiter-Glo ATP luminescence, 16 h; max response: stronger effect = lower value
How it was run: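 Cytotoxicity counter screen: intracellular ATP quantified by CellTiter-Glo luminescence in the same ARE-bla HepG2 plates, after 16 h compound exposure and a 2 h beta-lactamase substrate step.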

[15] = qHTS assay for cell viability of HEK293 cells (AID 743288; active means well fitted curve in the direction sought with a large enough effect; an effect the other way counts as inactive or inconclusive; further: on the % scale 0 is the no-effect control and ±100 the full control effect; nearly all actives have a fitted effect of over 50% in size); details: ATP luminescence (CellTiter-Glo), 18 h; max response: stronger effect = lower value
How it was run: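 Luminescent ATP quantitation served as the viability read-out. Cells (parental HEK293, 2,000/well) received compounds after at least 5 h at 37 C and were exposed for 18 h before a 30 min room-temperature reagent step.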

[16] = qHTS assay for cell viability of the p53RE-bla HCT-116 cell line (AID 743292; active means well fitted curve in the direction sought with a large enough effect; an effect the other way counts as inactive or inconclusive; further: nearly all actives have a fitted effect of over 55% in size; further: potency means the concentration at half of the fitted maximal effect)
How it was run: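 ATP-based luminescence, 16 h compound exposure at 37 C, p53RE-bla HCT-116 cells at 4,000/well.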

[17] = target: Nuclear receptor subfamily 1 group I member 2 (Rattus norvegicus) (UniProt Q9R1A7); test: qHTS assay for small molecule activators of the rat pregnane X receptor (rPXR) signaling pathway (AID 651751; call rule not given here; further: 0% is about no effect); details: rPXR reporter cells, luciferase (One-Glo), 24 h
Sequence of Nuclear receptor subfamily 1 group I member 2 (Rattus norvegicus) (Q9R1A7 whole entry, looked up): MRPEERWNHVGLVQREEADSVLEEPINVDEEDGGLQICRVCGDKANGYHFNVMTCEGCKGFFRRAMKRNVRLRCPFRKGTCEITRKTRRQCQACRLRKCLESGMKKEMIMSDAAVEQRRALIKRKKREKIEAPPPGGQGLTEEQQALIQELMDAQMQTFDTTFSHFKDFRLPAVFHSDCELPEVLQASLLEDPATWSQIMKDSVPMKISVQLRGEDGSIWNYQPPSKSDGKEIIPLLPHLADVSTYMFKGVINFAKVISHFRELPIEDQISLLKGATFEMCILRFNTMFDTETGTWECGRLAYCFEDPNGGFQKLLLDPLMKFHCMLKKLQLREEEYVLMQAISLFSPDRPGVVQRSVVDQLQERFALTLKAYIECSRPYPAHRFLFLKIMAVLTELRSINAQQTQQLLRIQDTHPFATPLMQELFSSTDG

[18] = target: Glucocorticoid receptor (Homo sapiens) (UniProt P04150); test: qHTS assay for small molecule agonists of glucocorticoid receptor signaling (AID 588532; active means well fitted curve in the direction sought with a large enough effect in the signal ratio, with a control signal flat; the % refers to the signal ratio;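 further: 100% = dexamethasone at 0.1 µM and 0% = DMSO only wells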); details: HeLa MMTV-bla, beta-lactamase ratio, agonist, 18 h; stronger effect = higher value; percent of dexamethasone control, DMSO zero
Sequence of Glucocorticoid receptor (Homo sapiens) (P04150 whole entry, looked up): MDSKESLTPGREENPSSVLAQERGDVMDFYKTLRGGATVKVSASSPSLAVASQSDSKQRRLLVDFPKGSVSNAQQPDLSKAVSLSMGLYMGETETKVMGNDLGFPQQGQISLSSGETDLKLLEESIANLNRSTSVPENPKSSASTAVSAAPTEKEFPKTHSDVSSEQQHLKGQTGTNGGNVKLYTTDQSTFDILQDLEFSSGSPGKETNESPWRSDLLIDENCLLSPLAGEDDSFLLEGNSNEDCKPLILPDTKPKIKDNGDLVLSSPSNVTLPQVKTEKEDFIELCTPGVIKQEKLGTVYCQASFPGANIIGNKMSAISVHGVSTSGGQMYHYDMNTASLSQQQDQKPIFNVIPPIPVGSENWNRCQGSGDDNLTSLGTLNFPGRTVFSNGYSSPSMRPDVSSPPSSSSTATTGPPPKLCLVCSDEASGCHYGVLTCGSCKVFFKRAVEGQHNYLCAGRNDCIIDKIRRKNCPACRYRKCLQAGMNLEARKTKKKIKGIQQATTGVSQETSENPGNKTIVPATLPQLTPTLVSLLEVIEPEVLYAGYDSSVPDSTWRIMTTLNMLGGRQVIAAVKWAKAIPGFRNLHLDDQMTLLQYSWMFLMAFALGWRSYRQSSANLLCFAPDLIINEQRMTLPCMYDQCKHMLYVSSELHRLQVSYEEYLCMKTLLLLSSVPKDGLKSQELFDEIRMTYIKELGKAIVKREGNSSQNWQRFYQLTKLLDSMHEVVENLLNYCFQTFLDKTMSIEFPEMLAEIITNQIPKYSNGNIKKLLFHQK
How it was run: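 Using MMTV-bla HeLa cells in medium with 1% stripped FBS and 25 mM HEPES, compounds were titrated and incubated overnight-length (18 h). Beta-lactamase cleavage of CCF4 was quantified by dual-emission fluorescence.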

[19] = target: Glucocorticoid receptor (Homo sapiens) (UniProt P04150); test: qHTS assay for small molecule antagonists of glucocorticoid receptor signaling (AID 588533; active means well fitted inhibition curve with a large enough effect in the signal ratio, with a control signal flat, not every such curve was filed as active; the % refers to the signal ratio;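 further: cells stimulated with 2 nM dexamethasone as agonist; on the % scale 0 is the no-effect control and ±100 the full control effect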)
How it was run: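 Antagonist-mode qHTS: compound titrations added to GRE-bla HeLa cells, then dexamethasone 2 nM final; 18 h, 37 C. CCF4 FRET fluorescence normalized to dexamethasone and DMSO; IC50 from Hill fit.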

[20] = qHTS assay for small molecule activators of the human pregnane X receptor (PXR) signaling pathway (AID 720659; call rule not given here; further: 0% is about no effect)

COC(=O)C1CCC(C(=O)OC)CC1 (stereo unspecified)
inactive: Potency [1] | outcome [2] | Potency [3] | outcome [4] | Potency [6] | Potency [7] | max response [9] -11.5% | activation [10] -2.67% | activation [11] 0.798% | max response [12] 3.84% | Potency [13] | max response [14] 1.5% | max response [15] -13.8% | Potency [16] | max response [17] 2.13%
-4.14%: max response [5]
-8.09%: max response [8]

FC(F)(F)c1ccc(Cl)c(Cl)c1
-13.8%: max response [5]
5.97%: max response [8]
inactive: Potency [1] | activation [18] -1.21% | Potency [19] | Potency [3] | outcome [4] | Potency [6] | Potency [7] | max response [9] -9.01% | activation [10] -0.0768% | Potency [13] | max response [14] -4.28% | max response [15] -13.4% | Potency [16] | max response [17] -0.267% | outcome [20]

CCCCC(CC)COP(=O)(O)OCC(CC)CCCC (stereo unspecified)
-7.8%: max response [8]
inactive: Potency [1] | activation [18] -13.4% | Potency [3] | outcome [4] | Potency [7] | max response [9] -10.6% | activation [11] -0.89% | max response [12] 10.3% | max response [14] -10.7% | max response [15] -5.86% | Potency [16] | max response [17] 0.935%

O=C(O)CN(CCCN(CC(=O)O)CC(=O)O)CC(=O)O
active: Potency [1] 8.91 µM
inactive: activation [18] 16.2% | outcome [4] | Potency [6] | Potency [7] | activation [10] 0.672% | activation [11] 0.0297% | max response [12] 0.851% | max response [14] -7.74% | max response [15] -11% | Potency [16] | max response [17] -5.79% | outcome [20]
-16.9%: max response [5]

CCCCCCCCCCCCCC(=O)OC
0.848%: max response [5]
-10%: max response [8]
inactive: Potency [1] | activation [18] -4.01% | Potency [19] | outcome [2] | Potency [3] | Potency [6] | Potency [7] | max response [9] -1.05% | activation [10] 0.501% | activation [11] 0.0228% | Potency [13] | max response [14] -15.8% | max response [15] 4.18% | Potency [16] | max response [17] 2.49% | outcome [20]

CCCN(CCC)c1c([N+](=O)[O-])cc(C(F)(F)F)c(N)c1[N+](=O)[O-]
active: Potency [16] 50.1 µM
inactive: Potency [1] | activation [18] -4.44% | outcome [4] | max response [9] -37.1% | Potency [13] | max response [14] -7.36% | max response [15] -20.5%
-8.88%: max response [8]

CC1(C)CC(NCCCCCCNC2CC(C)(C)NC(C)(C)C2)CC(C)(C)N1
-2.83%: max response [5]
inactive: Potency [1] | activation [18] -7.91% | Potency [19] | outcome [2] | outcome [4] | Potency [6] | max response [9] 2.64% | activation [10] -3.22% | activation [11] 0.472% | max response [12] -0.876% | Potency [13] | max response [14] -7.27% | max response [15] -6.6% | Potency [16] | max response [17] 1.41% | outcome [20]
-10.1%: max response [8]
